# Columns and labels:
# Conditions in all cases: concentration: 1 μM,replicates: in singlicate; n = 1
# BMX = tested on: BMX
# BRAF = tested on: BRAF
# BRK = tested on: T1, BRK
# T1 construct: gene PTK6
# BRSK1 = tested on: BRSK1
# BRSK2 = tested on: BRSK2
# BTK = tested on: BTK
# BUB1 = tested on: BUB1
# CAMK1B = tested on: CAMK1B
# CAMK1D = tested on: CAMK1D
# CAMK1G = tested on: CAMK1G
# CAMK1 = tested on: CAMK1
# CAMK2A = tested on: CAMK2A
# CAMK2B = tested on: CAMK2B
# CAMK2D = tested on: CAMK2D
# CAMK2G = tested on: CAMK2G
# CAMK4 = tested on: CAMK4
# CAMKK1 = tested on: CAMKK1
# CAMKK2 = tested on: CAMKK2
# CASK = tested on: CASK
# CDC2L1 = tested on: T2, CDC2L1
# T2 construct: gene CDK11B
# 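Note: KINOMEscan kinase panel screen.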
Structure (SMILES),%Inh (BMX) [%],%Inh (BRAF) [%],%Inh (BRK) [%],%Inh (BRSK1) [%],%Inh (BRSK2) [%],%Inh (BTK) [%],%Inh (BUB1) [%],%Inh (CAMK1B) [%],%Inh (CAMK1D) [%],%Inh (CAMK1G) [%],%Inh (CAMK1) [%],%Inh (CAMK2A) [%],%Inh (CAMK2B) [%],%Inh (CAMK2D) [%],%Inh (CAMK2G) [%],%Inh (CAMK4) [%],%Inh (CAMKK1) [%],%Inh (CAMKK2) [%],%Inh (CASK) [%],%Inh (CDC2L1) [%]
C[C@@H]1CCN(C(=O)N2CCCC2)C[C@@H]1N(C)c1ncnc2[nH]ccc12,1,11,0,0,5,1,25,18,8,5,5,2,0,12,14,19,15,8,0,3
CCn1c(-c2nonc2N)nc2cncc(CNC3CCNCC3)c21.Cl [SB-747651],0,10,0,4,0,14,48,30,22,0,19,0,0,5,17,71,1,16,16,0
Cl.c1ccc(Oc2ccc(Nc3ccnc4cc(-c5ccc(CN6CCNCC6)o5)ccc34)cc2)nc1 [GW567142],4,0,92.7,0,0,76,38,0,20,0,29,0,0,3,0,0,0,0,0,0
CS(=O)c1ccc(-c2coc3ccc(-c4n[nH]c(=O)o4)cc23)cc1 (stereo not drawn),0,12,0,0,2,20,14,14,0,12,0,5,16,6,3,0,7,12,26,0
COc1cc2nccc(Nc3ccc(Oc4ccccc4)cc3)c2cc1OC.Cl [GI261656],36,0,96.1,0,0,93.3,31,23,2,0,20,0,0,16,18,0,7,17,0,0
Cn1ccc2ncnc(Oc3ccc(NC(=O)Nc4cncc(C(F)(F)F)c4)c(Cl)c3)c21,0,52,0,0,0,0,0,0,0,0,0,0,0,0,0,0,0,14,0,0
CCN1CCN(CCCC(=O)Nc2n[nH]c3nc(-c4ccc(O)cc4)c(Br)cc23)CC1 [SB-731579],0,81,0,50,54,0,5,65,17,0,0,0,0,0,0,10,0,0,0,0
C[C@@H]1CNc2c(sc3ccc4nc(-c5ccncc5)ccc4c23)C(=O)N1,0,0,0,64,59,0,77,0,25,0,19,25,23,22,14,13,27,47,0,4
Nc1nccc(-c2ccc3c(N)n[nH]c3c2)n1 [GSK1034945],0,0,4,41,15,0,73,10,7,0,11,0,5,0,0,0,1,8,6,0
